# The full list was thinned out, with the strongest signals kept by preference.
# B1: LlpA (Burkholderia cenocepacia) (protein)
# chain: MGSSHHHHHHSSGLVPRGSHKILGSNETLSAGNVVYSDNGQYHLAMQTDGNLVVYGPTGAVWQSQTSGSGGNRAVMQGDGNLVIYRADNTAAWSSKTAHPGAFLAVQDDGNVVIYWPRPAWASNTSDPATQQSAESKYLASGSTMSAGQTVTVAQYMLVFQADGNLVLYKNGGNPIWSTGTQGKGATYAVMQSDGNFVIYAGSTALWSTKTNGANGAQLVLQSDGNLVIYAPTAAWSTKFGLVTAPTSTSTSNNGPGSGICVGVCPPHPLNGNPFSPVGVGTTGLGFPTPGYPGAAF
# Key:
# Experiment in all cases: glycan array binding signal (z-score within array); higher = stronger binding
# Details in all cases: glycan notation: IUPAC condensed, linker removed
# Fuc(a1-2)Gal = molecular target: Fuc(a1-2)Gal
# Method in brief: (§1)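 The binding signal is a Z-score computed within each array. Data were drawn from 3228 arrays in the Consortium for Functional Glycomics database, restricted to those with a known protein sequence. Scores were averaged over arrays of the same protein sequence at different concentrations or buffers, and over linkers, and negative values can be taken as non-binding.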
# [1] = molecular target: Fuc(a1-2)Gal(b1-4)GlcNAc(b1-2)Man(a1-3)[Fuc(a1-2)Gal(b1-4)GlcNAc(b1-2)Man(a1-6)]Man(b1-4)GlcNAc(b1-4)GlcNAc
# Method in brief: as §1
# [2] = molecular target: Fuc(a1-2)Gal6S(b1-3)GlcNAc
# Method in brief: as §1
# [3] = molecular target: Fuc(a1-2)[Gal(a1-3)]Gal(b1-3)GalNAc
# Method in brief: as §1
# [4] = molecular target: Fuc(a1-2)[Gal(a1-3)]Gal(b1-3)GalNAc(b1-3)Gal(a1-4)Gal(b1-4)Glc
# Method in brief: as §1
# [5] = molecular target: Fuc(a1-2)[GalNAc(a1-3)]Gal(b1-3)GalNAc(b1-3)Gal(a1-4)Gal(b1-4)Glc
# Method in brief: as §1
# [6] = molecular target: Fuc(a1-2)[GalNAc(a1-3)]Gal(b1-4)GlcNAc(b1-3)Gal(b1-4)GlcNAc(b1-3)Gal(b1-4)GlcNAc
# Method in brief: as §1
# [7] = molecular target: Fuc(a1-3)[Gal(b1-4)]GlcNAc(b1-2)Man(a1-3)[Fuc(a1-3)[Gal(b1-4)]GlcNAc(b1-2)Man(a1-6)]Man(b1-4)GlcNAc(b1-4)[Fuc(a1-6)]GlcNAc
# Method in brief: as §1
# [8] = molecular target: Fuc(a1-3)[Gal(b1-4)]GlcNAc(b1-3)GalNAc
# Method in brief: as §1
# [9] = molecular target: Gal(a1-3)Gal(b1-3)GlcNAc(b1-3)GalNAc
# Method in brief: as §1
# [10] = molecular target: Gal(a1-3)Gal(b1-3)[Fuc(a1-4)]GlcNAc(b1-2)Man(a1-3)[Gal(a1-3)Gal(b1-3)[Fuc(a1-4)]GlcNAc(b1-2)Man(a1-6)]Man(b1-4)GlcNAc(b1-4)GlcNAc
# Method in brief: as §1
# [11] = molecular target: Gal(a1-3)Gal(b1-4)GlcNAc(b1-6)GalNAc
# Method in brief: as §1
# [12] = molecular target: Gal(b1-3)GlcNAc(b1-3)Gal(b1-3)GlcNAc
# Method in brief: as §1
# [13] = molecular target: Gal(b1-3)GlcNAc(b1-3)Gal(b1-4)GlcNAc
# Method in brief: as §1
# [14] = molecular target: Gal(b1-3)GlcNAc(b1-3)Gal(b1-4)GlcNAc(b1-2)[Gal(b1-3)GlcNAc(b1-3)Gal(b1-4)GlcNAc(b1-6)]Man(a1-6)[Gal(b1-3)GlcNAc(b1-3)Gal(b1-4)GlcNAc(b1-2)Man(a1-3)]Man(b1-4)GlcNAc(b1-4)[Fuc(a1-6)]GlcNAc
# Method in brief: as §1
# [15] = molecular target: Gal(b1-3)GlcNAc(b1-3)Gal(b1-4)GlcNAc(b1-3)Gal(b1-4)GlcNAc(b1-2)[Gal(b1-3)GlcNAc(b1-3)Gal(b1-4)GlcNAc(b1-3)Gal(b1-4)GlcNAc(b1-6)]Man(a1-6)[Gal(b1-3)GlcNAc(b1-3)Gal(b1-4)GlcNAc(b1-3)Gal(b1-4)GlcNAc(b1-2)Man(a1-3)]Man(b1-4)GlcNAc(b1-4)[Fuc(a1-6)]GlcNAc
# Method in brief: as §1
# [16] = molecular target: Gal(b1-3)GlcNAc(b1-3)Gal(b1-4)GlcNAc(b1-6)[Gal(b1-3)GlcNAc(b1-3)]Gal(b1-4)Glc
# Method in brief: as §1
# [17] = molecular target: Gal(b1-3)[Neu5Ac(b2-6)]GalNAc
# Method in brief: as §1
# [18] = molecular target: Gal(b1-4)GlcNAc(b1-2)Man(a1-3)Man(b1-4)GlcNAc(b1-4)GlcNAc
# Method in brief: as §1
# [19] = molecular target: Gal(b1-4)GlcNAc(b1-2)[Gal(b1-4)GlcNAc(b1-4)]Man(a1-3)[GlcNAc(b1-4)][Gal(b1-4)GlcNAc(b1-2)[Gal(b1-4)GlcNAc(b1-6)]Man(a1-6)]Man(b1-4)GlcNAc(b1-4)GlcNAc
# Method in brief: as §1
# [20] = molecular target: Gal(b1-4)GlcNAc(b1-3)Gal(b1-4)GlcNAc(b1-2)Man(a1-3)[Gal(b1-4)GlcNAc(b1-3)Gal(b1-4)GlcNAc(b1-2)Man(a1-6)]Man(b1-4)GlcNAc(b1-4)[Fuc(a1-6)]GlcNAc
# Method in brief: as §1
# [21] = molecular target: Gal(b1-4)GlcNAc(b1-3)Gal(b1-4)GlcNAc(b1-2)[Gal(b1-4)GlcNAc(b1-3)Gal(b1-4)GlcNAc(b1-6)]Man(a1-6)[Gal(b1-4)GlcNAc(b1-3)Gal(b1-4)GlcNAc(b1-2)Man(a1-3)]Man(b1-4)GlcNAc(b1-4)GlcNAc
# Method in brief: as §1
# [22] = molecular target: Gal(b1-4)GlcNAc(b1-3)Gal(b1-4)GlcNAc(b1-2)[Gal(b1-4)GlcNAc(b1-3)Gal(b1-4)GlcNAc(b1-6)]Man(a1-6)[Gal(b1-4)GlcNAc(b1-3)Gal(b1-4)GlcNAc(b1-2)Man(a1-3)]Man(b1-4)GlcNAc(b1-4)[Fuc(a1-6)]GlcNAc
# Method in brief: as §1
# [23] = molecular target: Gal(b1-4)GlcNAc(b1-6)Gal(b1-4)GlcNAc
# Method in brief: as §1
# [24] = molecular target: Gal(b1-4)GlcNAc(b1-6)[Gal(b1-4)GlcNAc(b1-3)]GalNAc
# Method in brief: as §1
# [25] = molecular target: Gal3S(b1-4)[Fuc(a1-3)]Glc6S
# Method in brief: as §1
# [26] = molecular target: Gal3S(b1-4)[Fuc(a1-3)]GlcNAc6S
# Method in brief: as §1
# Gal6S(b1-3)GlcNAc6S = molecular target: Gal6S(b1-3)GlcNAc6S
# Method in brief: as §1
# [27] = molecular target: GalNAc(a1-3)GalNAc(b1-3)Gal(a1-4)Gal(b1-4)GlcNAc
# Method in brief: as §1
# [28] = molecular target: Glc(a1-6)Glc(a1-6)Glc(a1-6)Glc
# Method in brief: as §1
binder,measurement,setting,value
B1,glycan array binding signal (z-score),Fuc(a1-2)Gal,1.82
same,glycan array binding signal (z-score),[1],-0.314
same,glycan array binding signal (z-score),[2],0.167
same,glycan array binding signal (z-score),[3],0.017
same,glycan array binding signal (z-score),[4],-0.361
same,glycan array binding signal (z-score),[5],-0.271
same,glycan array binding signal (z-score),[6],1.26
same,glycan array binding signal (z-score),[7],2.08
same,glycan array binding signal (z-score),[8],0.159
same,glycan array binding signal (z-score),[9],-1.16
same,glycan array binding signal (z-score),[10],1.1
same,glycan array binding signal (z-score),[11],0.692
same,glycan array binding signal (z-score),[12],-0.418
same,glycan array binding signal (z-score),[13],-0.526
same,glycan array binding signal (z-score),[14],1.84
same,glycan array binding signal (z-score),[15],0.703
same,glycan array binding signal (z-score),[16],1.7
same,glycan array binding signal (z-score),[17],-0.687
same,glycan array binding signal (z-score),[18],1.84
same,glycan array binding signal (z-score),[19],0.349
same,glycan array binding signal (z-score),[20],2.46
same,glycan array binding signal (z-score),[21],0.339
same,glycan array binding signal (z-score),[22],1.91
same,glycan array binding signal (z-score),[23],-0.14
same,glycan array binding signal (z-score),[24],1.6
same,glycan array binding signal (z-score),[25],1.83
same,glycan array binding signal (z-score),[26],0.427
same,glycan array binding signal (z-score),Gal6S(b1-3)GlcNAc6S,-0.227
same,glycan array binding signal (z-score),[27],-0.419
same,glycan array binding signal (z-score),[28],0.011

# From the supplement of paper PMC8728848
